# Legend:
# Experiment in all cases: PBM binding z-score (relative to random genomic background probes); higher = stronger binding; sequences stand for … in GC…GCGATTGACAGCGTAGAATGAAGG
# [1] = system: RARb homodimer (NR concentration 270 nM)
# Outline: (§1)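 Probes were double-stranded and carried 34-nt variable regions with direct-repeat seeds, single-nucleotide variants, half-site ablations and random human genomic background sequences, printed on custom Agilent 4×180K protein-binding microarrays. Arrays were incubated 1 h with ligand-free nuclear receptor dimers in PBS pH 7.4, 2% milk, 0.02% Triton X-100, 1 mM DTT, 0.2 mg/mL BSA and 0.4 mg/ml salmon testes DNA. Antibodies against each partner (one per run) detected binding, and scanned fluorescence was regression-normalized. Binding z-scores use the random background probes as reference.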
# [2] = system: RARg:RXRa (NR concentration 270 nM, RXRa partner concentration 90 nM)
# Outline: as §1
# [3] = system: RARg homodimer (NR concentration 270 nM)
# Outline: as §1
# [4] = system: RXRa DBDmut IVT, anti-RXR (DBD mutation: RXRa K156A/R161A, NR concentration 90 nM)
# Outline: as §1
# [5] = system: RXRa homodimer (NR concentration 180 nM)
# Outline: as §1
# [6] = system: THRa:RXRa (NR concentration 90 nM, RXRa partner concentration 90 nM)
# Outline: as §1
# [7] = system: THRa homodimer (NR concentration 90 nM)
# Outline: as §1
# [8] = system: VDR:RXRa (NR concentration 270 nM, RXRa partner concentration 90 nM)
# Outline: as §1
# [9] = system: VDR homodimer (NR concentration 270 nM)
# Outline: as §1
Sequence,PBM binding z-score [1],PBM binding z-score [2],PBM binding z-score [3],PBM binding z-score [4],PBM binding z-score [5],PBM binding z-score [6],PBM binding z-score [7],PBM binding z-score [8],PBM binding z-score [9]
GGAGCGAGGGCATTCGAGTTGATAGCATGGCGAT,0.497,0.849,1.26,2.53,0.554,3.15,-0.906,3.31,3.06
CATACAGGGTCAGCTAGTCCAGAGTAGGGACGGC,2.88,4.26,4.24,1.65,4.04,2.86,0.757,4.36,1.68
GGAACGAGGGCAGTCGAGTTGATAGCATGGCGAT,0.327,0.643,1.18,1.1,0.35,1.52,-0.895,1.22,1.02
CCGACTGGGGCAAAGGTTACCTTACTCAGTACGA,2.02,3.15,1.62,0.0718,3.54,2.12,0.802,1.21,-0.495
CCGACTGGGGCAGAAGGGTTACCATACCATCCGG,1.08,0.666,0.787,-1.36,0.641,0.0428,-0.605,0.121,-0.332
TCTCGGAGGACACGAAGTTCAGAGCTTTCCAGAG,2.07,1.17,2.04,1.08,0.47,1.72,0.372,2.63,2.38
CATTACGGGTCAAGGTTATAGCACGGGTGGTACG,3.78,5.08,5.37,1.61,6.03,3.51,1.29,3.96,2.04
GCTAGTTGCTCAGTAAAAGGTCACACACCGGTCG,5.11,4.7,4.02,0.441,5.17,3.61,1.73,3.73,1.14
ATCTCTAGGTAAAGTTCAGTCAAAGATCGATAGA,2.8,2.17,2.39,1.6,1.35,1.46,0.288,1.96,2.11
AGTCAAAGTTCACTAGGTAGCGTAAGATTCAGCT,3.47,4.95,5.68,4.01,3.68,1.66,-0.346,3.56,3.7
CGTCCAAGGTCAATGCTAGGGCAGTGAAAGCATT,4.25,6.47,6.26,3.44,4.5,3.96,1.89,3.92,1.93
CTACCAAGATGAACAAGGTCGTTGATTACTATTC,1.24,0.579,0.551,1.52,0.837,1.77,1.54,2.52,2.53
CCTAGTTGGGCAAGGTCACACACGCTATAGGTAC,3.9,4.2,3.87,1.51,4.41,3.79,3.23,3.84,2.77
AGAACGTGGGCACGCTGAGTTGATAGCAGAGTAG,-0.561,-0.224,-0.0604,-0.279,-0.0635,-0.485,-0.747,-0.467,-0.131
GTTACAGGGTCAGCTAGAGGCCAGAGTATGGAAA,3.54,6.82,5.21,1.4,4.47,3.11,0.599,3.39,1.01
CGTCCAAGGTCAGAAAGGTCAGTGAATGCCGAGT,5.58,6.18,6.89,3,5.59,4.14,2.3,6.33,4.66
CTGCCTAGGTCAGGGCCAGTATAGGAGGAACGTT,2.43,2.85,3.61,-0.445,1.25,1.88,0.182,0.0608,-0.173
CAAACTAGGTCACCGGAAGGTCAAAGACCGCATG,5.49,8.28,7.5,1.49,6.27,4.46,2.95,5.76,2.59
GCTAGTTGGTCAGTAAAAGGTCATACACCGGTCG,4.93,4.81,3.6,0.515,4.8,3.39,1.35,3.69,2.09
CCTCGGAGGACAGAAGGTCTGAGCTGTCCGCTTT,-0.106,-0.159,0.14,-0.0896,-0.825,-0.0206,-0.537,-0.624,-0.369
ATACCAGGGTGATCGTGAGGTCGTTGATACTAAC,1.83,2.26,0.727,0.415,1.78,3.38,2.62,3.22,2.64
CCTACTGGGGCAAAAAGGTCATTGATGCCGATAA,4.23,4.99,4.5,0.866,4.63,2.9,0.176,5.42,3.13
TTACCAAGGTGAAGGTCATTGATCCCTCTGTAGA,3.83,3.84,3.53,1.15,4.16,3.41,1.74,3.43,2.17
AGCTCTAGGTAAAGATAGTTCAGTGAATGCAAAT,1.34,0.3,0.62,-0.0733,0.094,0.782,0.107,0.921,0.592
TCATATAGCTAAATGCTAGGTGAAAGTCCGATCT,0.184,0.0741,0.129,0.952,0.435,0.577,-0.00445,0.429,-0.29
CCTAGCAGGCCGGGGTCACTCAAGCATTTCGCTT,3.68,4.98,3.6,1.99,6.81,3.89,2.05,4.94,3.75

Sequence,PBM binding z-score [1],PBM binding z-score [2],PBM binding z-score [3],PBM binding z-score [4],PBM binding z-score [5],PBM binding z-score [6],PBM binding z-score [7],PBM binding z-score [8],PBM binding z-score [9]
TCTTGTAGATCAACAGGAGGTTAACAAAGATCGA,0.875,1.22,0.542,0.267,1.3,1.22,0.0101,0.812,-0.33
CGTCCAAGGTCAGAGAGGTCAGTGGATGCCGAGT,5.54,6.26,7.05,3.42,5.46,4.29,3.05,7.33,5.52
GCCTATAGGTAATACAAGGTGAAAGTCCGATTGT,0.782,0.406,0.334,0.0892,0.582,4.25,1.06,0.256,-0.376
AGAATGAGCTTATTAAGATCAGGGAATTGCGGTC,-0.66,-0.341,-0.0554,-0.496,-0.0846,-0.273,-0.456,-0.43,-0.554
GCTCGTAGGACAAGGTCAGAGCTTTGTCCGTAGA,2.93,2.95,3.49,0.281,2.55,2.64,0.975,1.4,0.106
CTTACTGGGCCACGAAAGGTCATTGATTCAGTGA,4.85,5.14,4.77,1.19,5.84,4.12,1.15,4.64,1.78
ACTAGCAGGCCAAGTGTGGGTCACTCAAACAAAG,2.25,2.53,1.51,-0.502,0.982,1.44,-0.207,0.53,-0.135
ACATGTAGGTTACATCCGGGTCATTCAGGCTATG,3.01,3.84,2.29,1.4,3,3.83,2.85,4.11,3.73
TCTAGTTGGTCAAAGTTCACACACTCGAAATGCG,4.37,4.88,4.04,2.68,4.73,2.62,1.04,4.44,4.58
CCTACTGGGCCAAAGGTCAATGATTCCAATGCTC,4.35,5.54,4.85,0.831,5.74,3,0.607,4.04,1.25
TTACCAAGGTGAAGGTCGTTGAACCCTCTGTAGA,2.16,1.94,1.52,0.243,3,2.74,1,3.04,1.63
TGAATGCGGTTATAAGATCAGGGAACGTTGCAAA,-0.46,0.175,0.239,-0.906,-0.0523,-0.183,-0.559,-0.0836,-0.171
ATCGAAAGGTAGAAGGTGAGTATACCCACCCGAA,0.237,0.633,0.664,-0.929,0.752,0.231,-0.265,-0.0163,-0.279
ACTATTAGTTGAGGCGAGGGCAACCGATAGGTTG,1.3,0.575,0.748,0.263,0.386,2.43,0.721,0.632,0.813
TCTCGGAGCACACGAAAGGTCAGAGCTCGACATC,4.06,3.96,3.53,0.437,3.98,2.41,-0.342,2.26,-0.387
CGAACTAGGTCATTGACAGGACTGTGAATAGTAA,2.4,3.66,4.03,2.31,2.35,2.49,0.524,1.65,0.706
CGGCCAAGGTCATAGGAGGTCAGTGAAGACAGAT,5.15,6.78,7.19,3.51,6.42,5.33,2.88,6.19,4.3
ACTAGTTGGTCAGCTGAGGTCACCCACAATTCGG,4.38,4.14,4.02,1.19,3.69,4.97,5.19,4.46,3.57
TCTCGGAGGACACGAAAGGTCACAGCTCGACATC,4.92,6.11,6.17,1.44,6.3,4.29,2.38,4.91,2.48
CTCGAAAGGTCGTGCTCAGGCGAGTATACCAAAC,2.65,4.35,3.64,1.3,4.75,2.88,-0.037,2.96,0.812
GGAACGAGGGCAATCGAGTTGATAGCATGGCGAT,0.554,1.14,1.22,1.84,0.638,2.64,-0.649,3.11,1.87
TCTGCTCGGTCAACGATGGTCAGCTAATCTGCTA,1.65,1.41,2.83,0.129,0.25,0.269,-0.89,-0.245,-0.978
TGTAGTTGGTCACGGAGGTCACACACGACGGGTA,4.39,4.74,4.47,-0.214,4.76,3.6,2.44,5.47,2.45
CCTTACGGGTCACGAGGTTATTGCACGACGAGCG,4.19,6.12,5.46,1.83,7.15,3.67,1.4,5.3,2.55
CGTACTGGGCCAAAAAGGTCATTGATGCCGATAA,4.63,4.76,4.11,1.07,4.86,3.15,0.617,5.04,2.61
CAAACTAGGTCACCGGAAGGTCAAGGTCCGCATG,5.77,8.53,7.66,2.03,6.64,4.3,3.53,5.58,3.16
